# In the supplement of paper PMC6992640:
# ± gives the standard deviation of the averaged measurements.
# Key:
# Test in all cases: cell viability (% of vehicle); higher = less cytotoxic
# Conditions in all cases: 10 µM; 72 h
# HCI01 = system: HCI01 (cells of a triple-negative basal-like breast cancer xenograft)
# HCI03 = system: HCI03 (cells of an ER-positive luminal breast cancer xenograft)
# HCI09 = system: HCI09 (cells of a triple-negative luminal androgen receptor type breast cancer xenograft)
# HCI11 = system: HCI11 (cells of an ER-positive luminal breast cancer xenograft)
# HCI13 = system: HCI13 (cells of an ER-positive luminal breast cancer xenograft)
# HCI16 = system: HCI16 (cells of a triple-negative basal-like breast cancer xenograft)
# UCD52 = system: UCD52 (cells of a triple-negative basal-like breast cancer xenograft)
# WHIM2 = system: WHIM2 (cells of a triple-negative basal-like breast cancer xenograft)
# WHIM30 = system: WHIM30 (cells of a triple-negative basal-like breast cancer xenograft)
# 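Further: PDX cells carrying CMV promoter-driven luciferase, viability read as total photon flux per second by IVIS imaging following D-luciferin, vehicle control 0.1% DMSO.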
SMILES,cell viability (HCI01),cell viability (HCI03),cell viability (HCI09),cell viability (HCI11),cell viability (HCI13),cell viability (HCI16),cell viability (UCD52),cell viability (WHIM2),cell viability (WHIM30)
CN(C)CCCN1c2ccccc2Sc2ccc(Cl)cc21.Cl [Chlorpromazine HCl],137 ± 40,98.9,68.1 ± 7.8,76.5,84.7 ± 3.1,122,51.4 ± 5.5,47.8 ± 7.8,104 ± 2.1
CC(=O)O[C@H]1Cc2ccccc2N(C(N)=O)c2ccccc21 [Eslicarbazepine acetate],102 ± 12,116,111 ± 6.7,85.7,102 ± 11,106,95.5 ± 1.3,102 ± 27,94.1 ± 16
COCCc1ccc(OCC(O)CNC(C)C)cc1.COCCc1ccc(OCC(O)CNC(C)C)cc1.O=C(O)C(O)C(O)C(=O)O (configuration not stated) [Metoprolol Tartrate],126 ± 15,111,112 ± 13,95,81.4 ± 14,112,88.1 ± 13,94.4 ± 13,107 ± 2.7
NC(=O)c1ccc(I)c([N+](=O)[O-])c1 [Iniparib (BSI-201)],121 ± 21,198,123 ± 20,82.6,124 ± 31,106,114 ± 5.4,181 ± 22,129 ± 22
C#CCNC1CCc2ccccc21.CS(=O)(=O)O (configuration not stated) [Rasagiline Mesylate],157 ± 6,117,117 ± 8.5,127,126 ± 4.8,141,107 ± 8.4,114 ± 6.4,139 ± 16
CN(C)CCN1C(=O)c2cccc3cc(N)cc(c23)C1=O [Amonafide],103 ± 4,69.4,42.7 ± 14,90.4,64.7 ± 3.1,196,138 ± 26,55.5 ± 5.5,78.5 ± 1.6
OCC1OC(OC2(CCl)OC(CCl)C(O)C2O)C(O)C(O)C1Cl (configuration not stated) [Sucralose],112 ± 2.4,128,91.4 ± 5.3,89.1,70 ± 4.5,140,70.9 ± 6.8,124 ± 30,110 ± 7.1
CC(C)NCC(O)COc1ccc(COCCOC(C)C)cc1.O=C(O)C=CC(=O)O (configuration not stated) [Bisoprolol fumarate],129.4 ± 0.93,129,102 ± 30,113,93.1 ± 1.1,96.1,86.1 ± 8.9,93.9 ± 16,120 ± 2.5
COC(=O)CCc1ccc(OCC(O)CNC(C)C)cc1.Cl (configuration not stated) [Esmolol HCl],133 ± 46,121,96.2 ± 1.9,95.3,96.8 ± 12,122,105 ± 18,108 ± 17,113 ± 2.2
C/C=C/C1=C(C(=O)O)N2C(=O)[C@@H](NC(=O)[C@H](N)c3ccc(O)cc3)[C@@H]2SC1 [Cefprozil],97.6 ± 3.2,174,103 ± 22,97,85.4 ± 1.5,115,107 ± 8.6,93.4 ± 26,115 ± 7.5
Nc1ncn(C2CC(O)C(CO)O2)c(=O)n1 (configuration not stated),145 ± 29,140,96 ± 13,108,126 ± 12,123,136 ± 30,105 ± 16,189 ± 7.4
CC1(C)CCC(C)(C)c2cc(NC(=O)c3ccc(C(=O)O)cc3)ccc21 [Tamibarotene],108 ± 22,63.1,65.6 ± 45,95.9,73.8 ± 30,77.1,124 ± 10,98.1 ± 28,121 ± 9.1
COCCCN1CCC(NC(=O)c2cc(Cl)c(N)c3c2OCC3)CC1 [Prucalopride],86.2 ± 8.4,134,99.9 ± 20,94.2,120 ± 13,122,89.3 ± 11,91.4 ± 9.2,123 ± 2.2
CCCCNc1ccc(C(=O)OCCN(C)C)cc1.Cl [Tetracaine HCl],130 ± 19,134,105 ± 25,121,122 ± 19,99,90.7 ± 13,92.2 ± 17,103.43 ± 0.084
O=c1ccc2ccc(OCCCCN3CCN(c4cccc5sccc45)CC3)cc2[nH]1 [Brexpiprazole],136 ± 21,106,85.7 ± 10,102,123 ± 5.6,162,78.3 ± 6.2,115 ± 9.1,112 ± 8.2
CC(=O)OCC[N+](C)(C)C.[Cl-] [Acetylcholine Chloride],104 ± 23,85.8,95.1 ± 7.5,87.1,101 ± 9.6,97.8,69.3 ± 1.8,96.7 ± 6.8,107 ± 21
Cc1cc(C)cc(OCC2CNC(=O)O2)c1 (configuration not stated) [Metaxalone],100 ± 16,155,108.2 ± 0.2,100,120 ± 9.4,137,105 ± 6.4,111 ± 4.7,102 ± 3
Cn1c(=O)c2[nH]cnc2n(C)c1=O.Cn1c(=O)c2[nH]cnc2n(C)c1=O.NCCN [Aminophylline],98 ± 18,95.2,93.6 ± 9.1,99.4,101 ± 5.1,75.8,72 ± 16,97.4 ± 7.5,92.5 ± 24

SMILES,cell viability (HCI01),cell viability (HCI03),cell viability (HCI09),cell viability (HCI11),cell viability (HCI13),cell viability (HCI16),cell viability (UCD52),cell viability (WHIM2),cell viability (WHIM30)
C=CC[C@@H]1/C=C(\C)C[C@H](C)C[C@H](OC)[C@H]2O[C@@](O)(C(=O)C(=O)N3CCCC[C@H]3C(=O)O[C@H](/C(C)=C/[C@@H]3CC[C@@H](O)[C@H](OC)C3)[C@H](C)[C@@H](O)CC1=O)[C@H](C)C[C@@H]2OC [Tacrolimus (FK506)],55.9 ± 45,112,50.6 ± 16,85.4,99.2 ± 6.4,92,83.4 ± 4.2,85.9 ± 20,166 ± 19
CC(=O)OC1(C(C)=O)CCC2C3CCC4=CC(=O)CCC4=C3C(c3ccc(N(C)C)cc3)CC21C (configuration not stated) [Ulipristal acetate],97.9 ± 26,116,82.5 ± 9,78.9,92.8 ± 17,117,93.4 ± 5.8,105 ± 2.1,111 ± 18
O=C(CS(=O)Cc1ccco1)NCC=CCOc1cc(CN2CCCCC2)ccn1 (configuration not stated) [Lafutidine],137 ± 32,136,107 ± 3.1,108,190 ± 46,119,89.1 ± 3.8,88.6 ± 19,114 ± 2
CCCCN1CCCCC1C(=O)Nc1c(C)cccc1C.Cl (configuration not stated) [Bupivacaine HCl],145 ± 30,128,104 ± 14,120,106 ± 2.1,169,89 ± 16,111 ± 7.6,117 ± 12
CN(C)C(=O)NC1CCC(CCN2CCN(c3cccc(Cl)c3Cl)CC2)CC1 (configuration not stated) [Cariprazine],122 ± 28,72.1,43.9 ± 2.2,67.7,53.4 ± 11,89.7,38.5 ± 6,119 ± 8,118.6 ± 0.35
COc1ccc2nc(S(=O)Cc3ncc(C)c(OC)c3C)[nH]c2c1 (configuration not stated) [Omeprazole],127 ± 30,149,94.2 ± 5.6,102,94 ± 3.6,121,138 ± 16,99.8 ± 23,192 ± 5.1
Cl.Nc1ncnc2nc[nH]c12 [Adenine HCl],124 ± 9.7,126,112 ± 4.7,117,87.7 ± 10,147,165 ± 5.9,106 ± 4.3,101 ± 7.6
NS(=O)(=O)NCC/N=C1\NON\C1=C(\N=O)Nc1ccc(F)c(Br)c1,105 ± 6.8,99,35 ± 8.5,96.4,66.5 ± 1.4,112,57.5 ± 3.6,88.9 ± 9.7,96.2 ± 6
CC(C(=O)O)c1ccc2c(c1)Cc1cccnc1O2 (configuration not stated) [Pranoprofen],113 ± 13,128,93.6 ± 16,78.6,123 ± 16,125,98.8 ± 19,110 ± 3.3,111 ± 22
CC(C)Cn1cnc2c(N)nc3ccccc3c21 [Imiquimod],92.9 ± 12,109,72.71 ± 0.55,42.7,91 ± 20,,76.7 ± 1.4,115 ± 14,116 ± 8
CC1COc2c(N3CCN(C)CC3)c(F)cc3c(=O)c(C(=O)O)cn1c23 (configuration not stated) [Ofloxacin],123 ± 23,173,135 ± 18,86.6,186 ± 11,133,138.6 ± 1,,159 ± 11
COc1cc2nc(N3CCN(C(=O)c4ccco4)CC3)nc(N)c2cc1OC.Cl [Prazosin HCl],152 ± 2.9,129,36.9 ± 1.6,131,108 ± 16,156,140 ± 7.2,52.5 ± 4.7,114 ± 1.7
CCCCCOc1ccc(-c2cc(-c3ccc(C(=O)NC4CC(O)C(O)NC(=O)C5C(O)C(C)CN5C(=O)C(C(O)CC(N)=O)NC(=O)C(C(O)C(O)c5ccc(O)c(OS(=O)(=O)[O-])c5)NC(=O)C5CC(O)CN5C(=O)C(C(C)O)NC4=O)cc3)no2)cc1.[Na+] (configuration not stated) [Micafungin sodium],104 ± 7.9,96.4,85.7 ± 5.6,92.6,113 ± 4,93.3,75.7 ± 12,39.4 ± 2.2,99 ± 12
CC(C)(O)c1ccccc1CCC(SCC1(CC(=O)[O-])CC1)c1cccc(C=Cc2ccc3ccc(Cl)cc3n2)c1.[Na+] (configuration not stated) [Montelukast Sodium],41.5 ± 20,169,83.3 ± 85,103,45.5 ± 6.3,165,,50.8 ± 12,156.57 ± 0.11
O=C1CCC(C(=O)N2CSCC2C(=O)O)N1 (configuration not stated) [Pidotimod],93.1 ± 30,137,96.2 ± 5.1,96.7,132 ± 3.4,108,98.5 ± 9.8,90 ± 22,122 ± 2.3
CCC1C(O)C2C3CCC(C(C)CCC(=O)O)C3(C)CCC2C2(C)CCC(O)CC12 (configuration not stated) [Obeticholic Acid],137 ± 53,149,77.56 ± 0.36,112,81.8 ± 14,145,98.9 ± 10,120 ± 1.9,151 ± 2.4
O=C(O)CCNC(=O)c1ccc(/N=N/c2ccc(O)c(C(=O)O)c2)cc1 [Balsalazide],96.3 ± 18,120,87.6 ± 1.2,91.1,120 ± 6.3,114,93.5 ± 10,98.8 ± 15,110 ± 6.1
